Screening results: PubChem, National Center for Advancing Translational Sciences (NCATS)
Sampled rows, rich in hits. Any-hit rate of the full collection: about 18%.
DT40 TDP1 CPT – growth inhibition of DT40 Tdp1-/-;hTDP1 cells with camptothecin (screen for TDP1 inhibitors). chicken DT40 Tdp1-/-;hTDP1 cells + 20 nM CPT, ATP luminescence, 48 h. Potency, µM (titrated, usually from 46.2 µM), for inactives: at the highest dose activity change, negative = growth inhibition, most hits filed as inhibitors. 420,000 tested, 12% active. AID 686979; further: potency means the concentration at half of the fitted maximal effect; nearly all actives have a fitted effect of over 55% in size
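Chicken DT40 Tdp1-/- cells complemented with human TDP1, 400 cells/well, exposed to compounds plus 20 nM camptothecin for at least 48 h at 37 C; viability read as ATP content by CellTiter-Glo luminescence.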
IL1B secr inh – inflammasome signaling inhibition, IL-1 beta readout. THP-1 LPS/ATP IL-1B secretion, AlphaLISA, 16 h; active compounds read low. activity change, % at 57.5 µM. 360,000 tested, 4.7% active; in the data active means activity change below about -50%; inconclusive means mostly about -30% to -49%
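Secreted IL-1B measured by AlphaLISA bead assay after 16 h compound exposure of THP-1 cells; compounds (final up to 57.5 uM) added 1 h before LPS (250 ng/mL) and ATP (1.25 mM) stimulation; lower signal means less secretion.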
RORg inh – ROR gamma (mouse) transcription inhibition; Drosophila S2 Gal4-RORgamma UAS-luciferase reporter, 20 h; Potency, µM (titrated, usually from 53.6 µM), for the others: at the top dose activity change, negative = inhibition, hits mostly inhibitors; 310,000 tested, 5.4% active; AID 2551; further: potency means the concentration at half of the fitted maximal effect; nearly all actives have a fitted effect of over 60% in size
Target sequence (P51450 whole entry, looked up, the tested form may be a part): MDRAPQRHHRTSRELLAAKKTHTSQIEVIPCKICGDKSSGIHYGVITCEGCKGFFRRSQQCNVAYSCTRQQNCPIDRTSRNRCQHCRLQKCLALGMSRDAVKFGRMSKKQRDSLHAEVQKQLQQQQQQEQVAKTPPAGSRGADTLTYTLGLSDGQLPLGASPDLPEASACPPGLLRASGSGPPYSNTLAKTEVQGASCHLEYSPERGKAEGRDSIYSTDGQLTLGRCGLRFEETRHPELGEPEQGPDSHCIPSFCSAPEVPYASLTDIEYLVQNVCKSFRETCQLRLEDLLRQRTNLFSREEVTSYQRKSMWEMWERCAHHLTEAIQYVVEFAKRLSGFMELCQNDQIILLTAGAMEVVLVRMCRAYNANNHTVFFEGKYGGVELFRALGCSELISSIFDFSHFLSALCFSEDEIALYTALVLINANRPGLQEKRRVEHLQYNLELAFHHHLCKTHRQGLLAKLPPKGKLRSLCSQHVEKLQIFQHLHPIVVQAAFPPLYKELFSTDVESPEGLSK
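Schneider cells (Drosophila), stable Gal4 DBD–ROR gamma + UAS-luc; 1 hr cmpd preincubation; Cu2+ induction 700 uM final; 20 hr ambient; luminescence.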
TDP1 cell noCPT – qHTS for Inhibitors of human tyrosyl-DNA phosphodiesterase 1 (TDP1): qHTS in cells in absence of CPT; Potency, µM (highest dose often 46.2 µM), for the others: top-dose activity change, negative = growth inhibition, most hits filed as inhibitors; 420,000 tested, 15% active; DT40 Tdp1-/- hTDP1 cells, no CPT, ATP luminescence, 48 h; further: potency means the concentration at half of the fitted maximal effect; nearly all actives have a fitted effect of over 55% in size
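No-CPT arm: Tdp1-/-;hTDP1 DT40 cells (400/well) plus compounds, incubated ≥48 hr at 37 °C. Readout CellTiter-Glo luminescence.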
LDHA inh – inhibitors of human lactate dehydrogenase A; 480,000 tested, 0.15% active; P00338; purified LDHA, NADH/diaphorase-resazurin fluorescence; active compounds read low; activity change, % (values are at about 110 or 230 µM); in the data active means activity change below about -30%; inconclusive means mostly about -25% to -30%;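 further: plate controls were DMSO wells for no effect and wells without enzyme for full effect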
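Human LDH5 (2 nM) was incubated with 0.06 mM NADH and 0.2 mM pyruvate for 5 min at room temperature in Tris pH 7.4. Remaining NADH was coupled through diaphorase/resazurin, and resorufin fluorescence was read at 0 and 20 min.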
VP16 counter – counter-screen for ROR gamma inhibitors: Gal4-VP16 reporter; Potency, µM (titrated, usually from 53.6 µM), without a hit: at the top dose activity, negative = inhibition, actives largely listed as inhibitors; 310,000 tested, 3.5% active; Drosophila S2 Gal4-VP16 UAS-luciferase, luminescence, 20 h;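 further: Gal4-VP16 expression switched on by copper sulfate through the metallothionein promoter; potency means the concentration at half of the fitted maximal effect; nearly all actives have a fitted effect of over 50% in size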
An asterisk follows results filed as active; ? = inconclusive; · = not tested or not shown; [ ] = remark or other dose. Unless noted, the call rests on the fitted dose curve; in most records, active means well fitted curve in the direction sought with a large enough effect; inconclusive means small, poorly fitted or top-dose-only effect, or another doubt; inactive means no such curve, though single readings can be large; an effect the other way counts as inactive or inconclusive. Unless noted, on the % scale 0 is the no-effect control and ±100 the full control effect.

SMILES | DT40 TDP1 CPT | IL1B secr inh | RORg inh | TDP1 cell noCPT | LDHA inh | VP16 counter
C=C1C(=C/C=C2\CCC[C@]3(C)[C@@H]([C@H](C)CCCC(C)C)CC[C@@H]23)C[C@@H](O)C[C@@H]1O | ? | · | · | 10.6µM* | · | ·
Cc1ccc2oc(SCc3noc(CCC(=O)Nc4ccc5ccccc5c4)n3)nc2c1 | · | · | · | · | 3.4 | ·
Cc1ccc(CN2C(=O)N/C(=C\c3ccc(N4CCOCC4)cc3)C2=O)cc1 | -28.0% | 5.1 | -72.5% | ? | -3.0 | 11.2µM*
Cc1noc(C)c1COC(=O)c1cc(C)n(-c2ccccc2)c1C | ? | ? | ? | 20.6µM* | -6.5 | ?
Cc1ccc(CNc2ccc3c(c2)OCO3)cc1 | ? | -93.2* | -12.2% | 20.6µM* | 26.1 | -25.3%
COc1cccc(/C=C(/C#N)C(=O)c2c[nH]c3cc(F)ccc23)c1 | · | · | · | · | 7.1 | ·
CC1CCN(C2=NC(=O)/C(=C/c3cn(-c4ccccc4)nc3-c3cccc(S(=O)(=O)N(C)C)c3)S2)CC1 | 7.31µM* | -30.0 | 2.4% | 6.51µM* | -5.2 | -5.2%
Cc1ccccc1C(=O)N1CCc2cc(-c3nc(NC(=O)Cc4ccc5c(c4)OCO5)sc3C)ccc21 | 7.31µM* | ? | -10.1% | 6.51µM* | -6.2 | ?
CCc1cc(C#N)c(N)s1 | · | · | · | · | 7.8 | ·
COC(=O)c1cccc2c1-c1ccccc1/C2=N/O | 16.4µM* | -22.5 | 14.1µM* | 13µM* | -2.6 | ?
O=C(CN1CCCc2cc(F)cc(F)c21)Nc1cccc2nsnc12 | · | · | · | · | 19.9 | ·
O=C(Nc1ccc2oc(-c3cccnc3)nc2c1)c1ccccc1I | · | · | · | · | 6.9 | ·
O=C(Cn1c2ccccc2c2nc3n(c(=O)c21)CCS3)Nc1ccccc1 | 20.6µM* | -9.2 | -13.5% | ? | -10.2 | -4.3%
CC(C)N(Cc1nccn1C)C(=O)c1cc(COc2ccc(F)cc2Cl)on1 | 14.6µM* | -1.7 | -7.9% | ? | -3.0 | 4.6%
CCC(C)[C@H](NC(=O)NCc1ccc(F)cc1)C(=O)O (stereo partly specified) | 1.7% | 23.2 | -9.6% | 1.3% | -4.7 | 0.3%
Cc1ccc(C)c(N2CCN(C(=O)CN3C(=S)NC(C)(C)CC3C)CC2)c1 (stereo unspecified) | 23.1µM* | -3.2 | 7.94µM* | 23.1µM* | -1.0 | ?
COc1ccc(-c2cc(=O)oc3c(C)c(OC(C)C(=O)NCc4ccccn4)ccc23)cc1 (stereo unspecified) | ? | -8.7 | -15.7% | 25.9µM* | -1.3 | 1.3%
CCOC(=O)N1CCN(C(=O)CSc2nnc(-c3cc(OC)ccc3OC)o2)CC1 | 14.6µM* | -1.4 | -12.8% | 20.6µM* | -3.4 | 3.6%
O=C(CSc1n[nH]c(-c2ccncc2)n1)NCCc1ccccc1 | ? | 0.0 | 5.8% | ? | -2.0 | -3.1%
C/C(=N\NC(=S)NC(C)C)c1ccc(Cl)c([N+](=O)[O-])c1 | 18.4µM* | -91.6* | ? | 18.4µM* | -1.3 | ?
CCCCNc1nc2ccccc2nc1NS(=O)(=O)c1ccccc1 | · | · | · | · | -15.0 | ·
Cc1[nH]c(=S)[nH]c(=O)c1CCOc1ccccc1 | -28.2% | 1.8 | -19.6% | ? | -5.5 | 3.6%
Cc1ccc2oc(=O)c(/C=C(\O)CC(C)C)nc2c1 | 23.1µM* | 17.8 | ? | -87.5% | 11.1 | ?
COc1ccc(CCNC(=O)c2ccc(-n3c(C)cc4c3CCC(C)C4)cc2)cc1OC (stereo unspecified) | ? | · | · | 20.6µM* | 2.4 | ·
CNC(=O)CN1c2ccc(Br)cc2-c2ccccc2S1(=O)=O | · | · | · | · | 1.1 | ·
SMILES | DT40 TDP1 CPT | IL1B secr inh | RORg inh | TDP1 cell noCPT | LDHA inh | VP16 counter
COc1cc(/C=C(\C#N)c2nc3ccc(C)cc3[nH]2)ccc1OC(C)=O | · | · | · | · | -3.2 | ·
CC(=O)C1=C(O)C(=O)N(c2ccc(S(N)(=O)=O)cc2)C1c1cccc([N+](=O)[O-])c1 (stereo unspecified) | -20.2% | 30.7 | -11.6% | 6.4% | -6.4 | -1.9%
COc1ccc(C(O)c2nc(-c3cccc(F)c3)cs2)cc1 (stereo unspecified) | 16.4µM* | -93.3* | · | ? | -0.8 | ·
O=C(NNC(=O)C1CCCCC1)c1ccc(Cl)cc1 | · | · | · | · | -19.6 | ·
NC(=O)c1ccccc1OC/C=C/c1ccccc1 | · | · | · | · | 1.6 | ·
Cc1ccc(-n2nnnc2C2(Nc3ccccc3C)CCCCC2)cc1 | · | · | · | · | -4.3 | ·
COCCNC(=O)c1c(NC(=O)Cc2coc3cc(C)ccc23)sc2c1CCCC2 | 23.1µM* | · | · | ? | -1.4 | ·
COc1ccc(-c2cn3nc(N4CCCC(C(=O)NCc5ccccc5C)C4)sc3n2)cc1 (stereo unspecified) | 13µM* | · | · | 10.3µM* | -5.4 | ·
CC1CCN(c2cc(C#N)c(C#N)cc2[N+](=O)[O-])CC1 | -18.4% | 12.3 | -10.6% | -9.9% | -1.8 | -0.2%
CCCCOc1ncnc2c1[nH]c1ccc(F)cc12 | 9.2µM* | ? | ? | 8.2µM* | -11.1 | 7.94µM*
CO[C@H]1C=CO[C@@]2(C)Oc3c(C)c(O)c4c(O)c(cc(O)c4c3C2=O)NC(=O)/C(C)=C\C=C/[C@H](C)[C@H](O)[C@@H](C)[C@@H](O)[C@@H](C)[C@H](OC(C)=O)[C@@H]1C | -3.6% | · | · | -12.1% | · | ·
COC(=O)N/N=C/c1cc(Cl)cc(Cl)c1OCc1ccccc1F | ? | 12.6 | 3.4% | 18.4µM* | -9.2 | -4.3%
N#Cc1ccccc1OCC(=O)NC1(C#N)CCCC1 | · | · | · | · | -1.8 | ·
COC(=O)N/N=C/c1cn(Cc2ccc(Cl)cc2Cl)c2ccccc12 | ? | -27.6 | ? | ? | -6.2 | -13.6%
CN1N=C(N)c2cn(C3OC(COP(=O)(O)O)C(O)C3O)c3ncnc1c23 (stereo unspecified) | ? | 181.2 | · | -27.2% | -31.9* | ·
COc1cccc(/C=C2\CCC(C3CCCC3)C2=O)c1OC (stereo unspecified) | ? | 45.0 | -19.4% | ? | 1.8 | -4.5%
C/C(=N/Nc1nc(C)c(C)s1)c1cccc([N+](=O)[O-])c1 | 14.6µM* | 21.6 | 11.2µM* | 23.1µM* | -4.4 | ?
CCCNC(=S)Nc1ccc(Nc2ccccc2)cc1 | ? | ? | 5.01µM* | ? | 2.1 | 15.8µM*
C/C(=N\NC(=S)NC(C)C)c1cccc([N+](=O)[O-])c1 | 0.92µM* | -7.0 | 1.26µM* | 0.92µM* | -6.3 | 3.98µM*
COc1ccccc1N1CCN(S(=O)(=O)c2ccc3c(c2)CC(C)N3C(C)=O)CC1 (stereo unspecified) | ? | -1.5 | 36.6% | ? | -5.3 | 17.9%
COc1cc(OC)cc(C(=O)O/N=C(\N)c2ccccn2)c1 | -2.8% | -10.7 | -34.2% | -27.4% | 2.2 | -6.3%
CN(Cc1ccccc1N1CCCC1)C(=O)c1ccc(S(=O)(=O)N2CCCC2)cc1 | · | · | · | · | -2.7 | ·
CCOCCCNC(=O)C(c1ccccc1)N(Cc1cccs1)C(=O)c1ccc(NC(C)=O)cc1 (stereo unspecified) | ? | · | · | 16.4µM* | 0.3 | ·
Cc1cc(C)n(-c2cccc(CN3CCC(CO)(Cc4ccccc4)CC3)c2)n1 | ? | -70.7* | -27.2% | 23.1µM* | -3.8 | 1.8%
Cc1ccc(NC(=O)CN2C(=O)NC3(CCc4ccccc43)C2=O)cc1S(=O)(=O)N1CCCCC1 (stereo unspecified) | ? | -21.9 | · | ? | -1.2 | ·
